The target of experiment [1] is Acetylcholinesterase (Homo sapiens) (UniProt P22303). Nature of the experiment: Acetylcholinesterase (AChE) small molecule antagonists: enzyme-based qHTS assay (AID 1347397). Also: nearly all actives have a fitted effect of over 55% in size. The following applies: Potency: AChE enzyme activity inhibition; outcome: AChE enzyme activity inhibition; series mostly up to 115 µM. In a few lines: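 In this quantitative HTS, compounds from the Tox21 10K collection were preincubated 30 min at ambient temperature with recombinant human AChE dispensed at 50 mU/mL. Hydrolysis of acetylthiocholine was then followed for 10 min by DTNB colour development.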
Acetylcholinesterase (Homo sapiens), sequence (P22303 whole entry, looked up): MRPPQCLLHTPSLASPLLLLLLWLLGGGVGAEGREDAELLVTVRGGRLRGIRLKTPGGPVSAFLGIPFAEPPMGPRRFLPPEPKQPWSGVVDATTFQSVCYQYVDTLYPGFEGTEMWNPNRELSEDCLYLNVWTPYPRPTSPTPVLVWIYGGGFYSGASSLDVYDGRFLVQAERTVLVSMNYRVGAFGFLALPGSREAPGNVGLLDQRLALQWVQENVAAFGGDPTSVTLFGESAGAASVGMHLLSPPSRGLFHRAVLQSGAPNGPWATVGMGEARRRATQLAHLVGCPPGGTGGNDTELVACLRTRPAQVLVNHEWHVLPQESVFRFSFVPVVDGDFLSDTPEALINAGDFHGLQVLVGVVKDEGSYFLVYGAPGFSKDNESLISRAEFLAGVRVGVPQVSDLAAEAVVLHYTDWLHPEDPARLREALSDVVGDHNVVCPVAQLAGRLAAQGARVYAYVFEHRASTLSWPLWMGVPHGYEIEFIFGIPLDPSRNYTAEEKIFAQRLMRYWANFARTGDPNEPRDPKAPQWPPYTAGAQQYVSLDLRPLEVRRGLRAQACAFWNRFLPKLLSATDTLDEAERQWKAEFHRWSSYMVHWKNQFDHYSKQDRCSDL

Experiment [2] has the same target. In words: Acetylcholinesterase (AChE) small molecule antagonists: enzyme-based qHTS assay with human liver microsomes (AID 1347399). Also: nearly all actives have a fitted effect of over 60% in size. The conditions noted are these: Potency: qHTS inhibition; outcome: qHTS inhibition; series mostly up to 115 µM. In a few lines: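 Recombinant human AChE (50 mU/mL in the enzyme mix) and human liver microsomes (0.25 mg/mL final) were preincubated with compound and NADPH (0.25 mg/mL final) for 30 min at 37 C. Acetylthiocholine/DTNB was then added; thiocholine was read colorimetrically after 10 min at room temperature.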
On the technique in general: qHTS replaces the single test concentration by a dilution series.

The target is the same in experiment [3]. Nature of the experiment: Acetylcholinesterase (AChE) small molecule antagonists: fluorescence cell-based qHTS assay (AID 1347398). Also: nearly all actives have a fitted effect of over 50% in size. The conditions noted are these: SH-SY5Y cells; Potency: AChE activity; outcome: AChE activity; series mostly up to 115 µM. In a few lines:
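Cells (SH-SY5Y) attached overnight, were dosed with compound or DMSO vehicle for 30 min at 37 C, and then incubated 40 min at room temperature with acetylthiocholine and Thiolite Green; green fluorescence indexed AChE activity.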

Unmarked numbers belong to inactive results. Records with an inconclusive call do not appear. The source made the active and inactive calls. Calls follow the shape of the full dose curve.
% is scaled to controls: 0 for no effect and ±100 for the full control effect.

On to `COc1ccc(-n2nc(C(F)F)cc2-c2ccc(S(C)=O)cc2)cc1` (configuration not stated), for which the Potency result in experiment [1] and in experiment [2] was “inactive” throughout.
Consider `CN(C(=O)CCCOc1ccc2[nH]c(=O)ccc2c1)C1CCCCC1`, for which the Potency result in experiment [1] and in experiment [2] was “inactive” in each case.
As to `O=C1CC2(CCCC2)CC(=O)N1CCCCN1CCN(c2ncccn2)CC1`, the Potency result in experiment [1] and in experiment [2] was “inactive” each time.
`NC(=O)C(c1ccccc1)(c1ccccc1)[C@@H]1CCN(CCc2ccc3c(c2)CCO3)C1`: the Potency result in experiment [1] and in experiment [2] was “inactive” in each case.
`NC(=O)c1ccc(N)cc1`: the Potency result in experiment [1], in experiment [3] and in experiment [2] was “inactive” each time.
Consider `N[C@@H](CSCCCO)C(=O)O`, for which the figures for the activity change, negative = inhibition in experiment [1], in experiment [3] and in experiment [2] were 1.52% [at 23.6 µM], 1.96% [at 23.8 µM] and -0.67% [at 23.6 µM], respectively.
`Cc1c(C)c2c(c(C)c1OC(=O)CCC(=O)OCCO)CC[C@@](C)(CCC[C@H](C)CCC[C@H](C)CCCC(C)C)O2`: the Potency entry in experiment [1] and in experiment [2] was “inactive” each time.
With `C=CC(C)(CCC=C(C)C)OC=O` (configuration not stated), the Potency entry in experiment [1] and in experiment [2] was “inactive” in each case.
As for `OCCC(F)(F)C(F)(F)C(F)(F)C(F)(F)C(F)(F)C(F)(F)C(F)(F)C(F)(F)F`, the Potency entry in experiment [1], in experiment [3] and in experiment [2] was “inactive” throughout.
Take `C[n+]1ccn(Cc2ccccc2)c1`: the Potency result in experiment [1] and in experiment [2] was “inactive” each time.
As for `CN1CCN2c3ccccc3Cc3ccccc3C2C1` (configuration not stated), the Potency result in experiment [1] and in experiment [2] was “inactive” throughout.
Consider `CN1CCN(c2cc3c(nn2)Oc2ccccc2N3C)CC1`, for which the activity change, negative = inhibition was -13.5% [at 23.6 µM] in experiment [1] and 1.76% [at 23.6 µM] in experiment [2].
Turning to `c1ccc2c(CC3=NCCN3)cccc2c1`, the Potency result in experiment [1] and in experiment [2] was “inactive” each time.
For the compound `CC(C)C[C@@H]1[C@H](c2ccccc2)OC(=O)N1CCCN1CCCCCC1`, the Potency entry in experiment [1] and in experiment [2] was “inactive” each time.
For `N#CSCSc1nc2ccccc2s1`, the Potency result in experiment [1], in experiment [3] and in experiment [2] was “inactive” throughout.
Consider `COc1cc2ncnc(Nc3ccc(F)c(Cl)c3)c2cc1OCCCN1CCOCC1`, for which the Potency result in experiment [1] and in experiment [2] was “inactive” in each case.
For the compound `CC(C)C(=O)Nc1cccc(C2CN3CCSC3=N2)c1` (configuration not stated), the Potency result in experiment [1] and in experiment [2] was “inactive” throughout.
For `C[C@@H]1CCC[C@H](C)N1CCCC(O)(c1ccccc1)c1ccccn1` (some centres not stated), the Potency entry in experiment [1] and in experiment [2] was “inactive” throughout.
As for `O=C1CCN(c2ccccc2)N1`, the Potency entry in experiment [1] and in experiment [2] was “inactive” in each case.
With `C=CC(=O)OCC[N+](C)(C)C`, the Potency entry in experiment [1] and in experiment [2] was “inactive” in each case.
As for `Cc1c(C)n(CCN(C)C)c2ccc(C(=O)OCCN(C)C)cc12`, the Potency entry in experiment [1] and in experiment [2] was “inactive” each time.
In the case of `Cc1nc2n(c(=O)c1CCN1CCC(c3noc4cc(F)ccc34)CC1)CCCC2`, the Potency result in experiment [1] and in experiment [2] was “inactive” in each case.
Take `N#C/C(=C1\SCC(c2ccccc2Cl)S1)n1ccnc1` (configuration not stated): the Potency entry in experiment [1] and in experiment [2] was “inactive” throughout.
In the case of `CC(C)=CCC1=C(O)c2ccccc2C(=O)C1=O`, the Potency result in experiment [1] and in experiment [2] was “inactive” in each case.
As to `O=C(OCC(O)CO)c1ccccc1Nc1ccnc2cc(Cl)ccc12` (configuration not stated), the Potency result in experiment [1] and in experiment [2] was “inactive” throughout.
As for `CCN(CC)CCNC(=O)c1cc(Cl)c(N)cc1OC`, the Potency result in experiment [1] and in experiment [2] was “inactive” in each case.
Regarding `CC1=C(C)C(=O)C(CCCCC#CCCCC#CCO)=C(C)C1=O`, the Potency result in experiment [1] and in experiment [2] was “inactive” throughout.
As to `N#C/C(=C1/SC[C@@H](c2ccc(Cl)cc2Cl)S1)n1ccnc1`, the Potency result in experiment [1] and in experiment [2] was “inactive” in each case.
As for `Cc1ccc(C(=O)C(C)CN2CCCCC2)cc1` (configuration not stated), the Potency entry in experiment [1] and in experiment [2] was “inactive” each time.
Turning to `CCCCCCCCCCCCCCCCCCOS(=O)(=O)O`, in experiment [3], the Potency entry is “inactive”.
Consider `Cc1ccc(O)c([C@H](CCN(C(C)C)C(C)C)c2ccccc2)c1`, for which the Potency entry in experiment [1] and in experiment [2] was “inactive” in each case.
Consider `CN(C)CCC[C@@]1(c2ccc(F)cc2)OCc2cc(C#N)ccc21`, for which the Potency result in experiment [1] and in experiment [2] was “inactive” throughout.

For the origin of these results see PubChem BioAssay (Tox21).
